Reference: PubChem BioAssay (NCATS)
Records with an inconclusive call do not appear. Activity calls are given as the source filed them. Calls come from the whole dose curve; as a rule, active = well fitted curve in the direction sought with a large enough effect; inconclusive = small, poorly fitted or top-dose-only effect, or another doubt; inactive = no such curve, though single readings can be large; an effect the other way counts as inactive or inconclusive.

What was measured:
[1] = Quantitative highthroughput screen to assess conditional lethalithy of NOMO1 cells grown in RPMI1640 with untreated serum (RPMI+s) (AID 1963876); note: nearly all actives have a fitted effect of over 35% in size; note: potency is the fitted concentration of half-maximal effect;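 for viability: 100% = DMSO wells and 0% = empty wells without cells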
Method in brief: (§1)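 Each medium arm—HPLM with 10% dialyzed FBS, or RPMI1640 with 5 mM glucose and 10% untreated or dialyzed FBS—was screened against an 11-point, 3-fold compound titration for 48 h at 37 °C, with CellTiter-Glo luminescence as endpoint.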

[2] = Quantitative highthroughput screen to assess conditional lethalithy of NOMO1 cells grown in RPMI1640 with dialyzed fetal bovine serum (RPMI+ds) (AID 1963877); note: nearly all actives have a fitted effect of over 30% in size; note: potency is the fitted concentration of half-maximal effect;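 for viability: series mostly up to about 46 µM; 100% = DMSO control wells and 0% = empty wells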
Method in brief: as §1

[3] = Quantitative highthroughput screen to assess conditional lethalithy of P12 Ichikawa cells grown in Human Plasma-Like Medium with dialyzed fetal bovine serum (HPLM+ds) (AID 1963879); conditions: Potency: viability; note: nearly all actives have a fitted effect of over 35% in size; note: potency is the fitted concentration of half-maximal effect; for viability: series mostly up to about 46 µM
Method in brief: as §1

[4] = Quantitative highthroughput screen to assess conditional lethalithy of P12 Ichikawa cells grown in RPMI1640 with dialyzed fetal bovine serum (RPMI+ds) (AID 1963880); conditions: Potency: P12-Ichikawa viability; note: nearly all actives have a fitted effect of over 35% in size; note: potency is the fitted concentration of half-maximal effect;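 for viability: 100% = DMSO wells and 0% = empty wells on each plate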
Method in brief: as §1

[5] = Quantitative highthroughput screen to assess conditional lethalithy of P12 Ichikawa cells grown in RPMI1640 with untreated serum (RPMI+s) (AID 1963881); conditions: Potency: viability; note: nearly all actives have a fitted effect of over 35% in size; note: potency is the fitted concentration of half-maximal effect;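 for viability: series mostly up to about 46 µM; 100% = DMSO wells and 0% = empty wells without cells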
Method in brief: as §1

[6] = Quantitative highthroughput screen to assess conditional lethalithy of SEM cells grown in Human Plasma-Like Medium with dialyzed fetal bovine serum (HPLM+ds) (AID 1963882); note: nearly all actives have a fitted effect of over 35% in size; note: potency is the fitted concentration of half-maximal effect; for viability: series mostly up to about 46 µM
Method in brief: as §1

[7] = Cellular viability qHTS for adrenocortical cancer (ACC) cell line SW-13 (AID 1963989); conditions: SW-13 ACC cells viability, CellTiter-Glo, 48 h; activity (max response): stronger effect = lower value; note: nearly all actives have a fitted effect of over 65% in size; note: potency is the fitted concentration of half-maximal effect;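 for activity (max response): cells grown in serum-free medium with ITS supplement; % is set by controls: 0 for no effect and ±100 for the full control effect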
Method in brief: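 48 h treatment, SW-13 in ITS/DMEM serum-free; doses up to 46 uM; readout CellTiter-Glo luminescence; curve fit four-parameter logistic.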

[8] = Quantitative highthroughput screen to assess conditional lethalithy of NOMO1 cells grown in Human Plasma-Like Medium with dialyzed fetal bovine serum (HPLM+ds) (AID 1963878)
Method in brief: as §1

[9] = Cellular viability qHTS for adrenocortical cancer (ACC) cell line NCI-H295R (AID 1963990); note: nearly all actives have a fitted effect of over 60% in size; note: potency is the fitted concentration of half-maximal effect
Method in brief: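 Compound titrations (up to 46 uM final) are applied to NCI-H295R cultures for 48 h at 37C. Viable cell number is estimated by CellTiter-Glo signal, normalised to DMSO and doxorubicin controls.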

[10] = Quantitative highthroughput screen to assess conditional lethalithy of SEM cells grown in RPMI1640 with unreated serum (RPMI+s) (AID 1963883); note: nearly all actives have a fitted effect of over 35% in size; note: potency is the fitted concentration of half-maximal effect;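 for viability: 100% = DMSO wells and 0% = empty wells without cells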
Method in brief: as §1

[11] = Quantitative highthroughput screen to assess conditional lethalithy of SEM cells grown in RPMI1640 with dialyzed fetal bovine serum (RPMI+ds) (AID 1963884); note: nearly all actives have a fitted effect of over 35% in size; note: potency is the fitted concentration of half-maximal effect;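 for viability: series mostly up to about 46 µM; 100% = DMSO control wells and 0% = empty wells without cells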
Method in brief: as §1

O=C(C=Cc1ccc(/C=C/C(=O)Nc2ccc(C3=NCCN3)cc2)cc1)Nc1ccc(C2=NCCN2)cc1
inactive: Potency [1] | Potency [2] | Potency [3] | Potency [4] | Potency [5] | Potency [6]

O=C1c2ccccc2-c2n[nH]c3cccc1c23
active: Potency [1] 14.8 µM | Potency [2] 23.5 µM | Potency [3] 14.8 µM | Potency [4] 16.6 µM | Potency [5] 16.6 µM
inactive: activity (max response) [7] -13.1%

CCN1CCCC1CNC(=O)c1cc(S(N)(=O)=O)ccc1OC (configuration not stated)
inactive: Potency [1] | Potency [2] | Potency [3] | Potency [4] | Potency [5]

CC1COC2(CCN(c3nc(=O)c4cc(C(F)(F)F)cc([N+](=O)[O-])c4s3)CC2)O1 (configuration not stated)
inactive: Potency [1] | Potency [2] | Potency [8] | activity (max response) [7] -6.91% | Potency [9]

CC1(C)OC2=C(C(=O)c3ccccc3C2=O)[C@H](NCc2ccccc2)[C@H]1O
active: Potency [1] 4.18 µM | Potency [2] 9.35 µM | Potency [3] 14.8 µM | Potency [4] 16.6 µM | Potency [5] 8.33 µM | Potency [6] 11.8 µM | Potency [10] 7.43 µM | Potency [11] 16.6 µM

Cc1ccc(/C=N/NC(=O)c2ccccc2Oc2ccccc2)o1
inactive: Potency [1] | Potency [2] | Potency [3] | Potency [4] | Potency [6] | Potency [10] | activity (max response) [7] -16.3% | Potency [9]

CC(=O)N[C@H]1[C@@H]([C@H](O)[C@H](O)CO)OC(C(=O)O)=C[C@@H]1N=C(N)N
inactive: Potency [1] | Potency [2] | Potency [3] | Potency [4] | Potency [6]

Clc1cccc(-n2nnnc2NCc2ccccc2Oc2ccccn2)c1Cl
inactive: Potency [1] | Potency [2] | Potency [3] | Potency [4] | Potency [5] | Potency [6] | Potency [10] | Potency [11] | Potency [9]

CC(=Cc1ccccc1)C=C1SC(=S)N(CC(=O)O)C1=O
active: Potency [10] 5.9 µM
inactive: Potency [1] | Potency [2] | Potency [3] | Potency [4] | Potency [5] | Potency [6] | Potency [11]

COc1ccc2nc(S(=O)Cc3ncc(C)c(OC)c3C)[nH]c2c1 (configuration not stated)
inactive: Potency [1] | Potency [2] | Potency [3] | Potency [4] | Potency [5] | Potency [6] | Potency [10] | Potency [11] | activity (max response) [7] -12.3% | Potency [9]

CCC(=O)OCC(=O)[C@@]1(OC(=O)CC)[C@@H](C)C[C@@H]2[C@H]3CCC4=CC(=O)C=C[C@]4(C)[C@@]3(F)[C@@H](O)C[C@@]21C
active: Potency [1] 7.43 µM | Potency [2] 5.9 µM | Potency [3] 5.9 µM | Potency [4] 2.35 µM | Potency [5] 4.69 µM

COc1cc(NC(=O)c2ccc(-c3ccc(Cl)cc3)o2)cc(OC)c1
inactive: Potency [3] | Potency [4] | Potency [5] | Potency [6] | Potency [10] | Potency [11]
active: Potency [1] 1.87 µM | Potency [2] 2.35 µM

O=c1ccn([C@@H]2O[C@H](CO)[C@H](O)[C@@H]2F)c(=O)[nH]1
inactive: Potency [1] | Potency [2] | Potency [3] | Potency [4] | Potency [5] | Potency [10] | Potency [11] | activity (max response) [7] -7.29% | Potency [9]

CC(C=CC=C(C)C=CC1=C(C)CCCC1(C)C)=CC=CC=C(C)C=CC=C(C)C=CC1=C(C)CCCC1(C)C
inactive: Potency [1] | Potency [2] | Potency [3] | Potency [4] | Potency [5] | Potency [6] | Potency [11]

O=C1NC(=O)C(=Cc2cccc(C(F)(F)F)c2)S1
inactive: Potency [1] | Potency [2] | Potency [3] | Potency [4] | Potency [5] | Potency [6]

COc1cc(N2CCN(C)CC2)ccc1Nc1nc(N)c(C(=O)c2c(Cl)cccc2Cl)s1
inactive: Potency [1] | Potency [2] | Potency [8]
active: Potency [11] 20.9 µM

C=C1C[C@@]2(O)O[C@@]3(C[C@H]2C(C)C)[C@H](C)CC[C@H]13
inactive: Potency [1] | Potency [2] | Potency [3] | Potency [4] | Potency [5] | Potency [11]

CNC1[C@H](O)C(O[C@@H]2C(O)C(O[C@H]3O[C@H]([C@@H](C)NC)CC[C@H]3N)[C@@H](N)C[C@H]2N)OC[C@]1(C)O (some centres not stated)
inactive: Potency [1] | Potency [2] | Potency [3] | Potency [4] | Potency [5] | Potency [6] | Potency [10] | Potency [11]

N#Cc1ccc(NC(=O)Nc2ccccc2Br)c2n[nH]nc12
inactive: Potency [1] | Potency [2] | Potency [4] | Potency [5] | Potency [6] | Potency [10] | Potency [11] | activity (max response) [7] -2.82%

Cc1cccc(-c2[nH]ncc2-c2ccc3ncccc3n2)n1
active: Potency [2] 18.7 µM
inactive: Potency [1] | activity (max response) [7] 4.45% | Potency [9]

CC=CC1=C(C(=O)O)N2C(=O)[C@H](NC(=O)[C@H](N)c3ccc(O)cc3)[C@@H]2SC1
active: Potency [1] 1.18 µM | Potency [2] 2.64 µM | Potency [3] 9.35 µM | Potency [4] 13.2 µM
inactive: Potency [10] | Potency [11]

COc1ccc(-c2coc3cc(O)cc(O)c3c2=O)cc1
inactive: Potency [1] | Potency [2] | Potency [4] | Potency [5] | Potency [10] | Potency [11]
active: Potency [7] 31.6 µM | Potency [9] 28.2 µM

O=C(C=Cc1ccc(O)cc1)c1ccc(O)cc1O
active: Potency [4] 13.2 µM | Potency [10] 18.7 µM | Potency [11] 18.7 µM
inactive: Potency [1] | Potency [2]

COC1CCC(C(=O)c2ccc3nc4c(cc3c2)CCCO4)CC1 (configuration not stated)
inactive: Potency [1] | Potency [3] | Potency [5] | Potency [6] | activity (max response) [7] 3.89% | Potency [9]
active: Potency [2] 18.7 µM | Potency [11] 3.32 µM

CC(C)(C)OC(=O)CN(Cc1ccc(Cl)cc1)Cc1ccc([N+](=O)[O-])s1
inactive: Potency [1] | Potency [2] | Potency [5] | activity (max response) [7] -11.1% | Potency [9]

CC(=O)N1CCN(c2ccc(OCc3nn(C)c(C)c3-c3cccc4c(CCCOc5cc(C)c(Cl)c(C)c5)c(C(=O)O)n(Cc5cccnc5)c34)cc2)CC1
inactive: Potency [1] | Potency [2]
active: Potency [10] 18.7 µM | Potency [11] 20.9 µM

COC1CCC(N(C(=O)C2CCC(C)CC2)c2cc(C3=CCCCC3)sc2C(=O)O)CC1 (configuration not stated)
active: Potency [3] 18.7 µM | Potency [4] 14.8 µM
inactive: Potency [1] | Potency [2] | activity (max response) [7] 0.0132% | Potency [9]

OC[C@H]1O[C@@H](O[C@H]2[C@@H](O)[C@@](O)(CO)O[C@@H]2CO)[C@H](O)[C@@H](O)[C@@H]1O
inactive: Potency [1] | Potency [2] | Potency [10] | Potency [11]

Nc1ccc(S(=O)(=O)Nc2ncccn2)cc1
inactive: Potency [1] | Potency [8] | Potency [3] | Potency [4] | Potency [5] | Potency [6] | Potency [10]

Cc1ccc([C@@H]2O[C@H](CO)[C@@H](O)[C@H](O)[C@@H]2O)cc1Cc1ccc(-c2ccc(F)cc2)s1
inactive: Potency [1] | Potency [2] | Potency [6]

CC(=O)O[C@@]12CO[C@H]1C[C@H](O)[C@@]1(C)C(=O)[C@H](O)C3=C(C)[C@@H](OC(=O)C(O)[C@@H](NC(=O)OC(C)(C)C)c4ccccc4)C[C@@](O)([C@@H](OC(=O)c4ccccc4)[C@@H]21)C3(C)C (some centres not stated)
inactive: Potency [1] | Potency [2] | Potency [6] | Potency [10] | Potency [11]

O=c1[nH]c(=O)n([C@H]2C[C@@H](O)[C@@H](CO)O2)cc1C=CBr
inactive: Potency [1] | Potency [2] | Potency [4] | Potency [5] | Potency [10] | Potency [11]

COc1ccc(-c2oc3c(CC=C(C)C)c(OC4O[C@H](CO)[C@@H](O)[C@H](O)[C@@H]4O)cc(O)c3c(=O)c2OC2O[C@@H](C)[C@H](O)[C@@H](O)[C@@H]2O)cc1 (some centres not stated)
active: Potency [6] 18.7 µM | Potency [10] 13.2 µM
inactive: Potency [1] | Potency [2] | Potency [4]

CN1CCN(C2=Nc3cc(Cl)ccc3Nc3ccccc32)CC1
inactive: Potency [1] | Potency [2] | Potency [4] | Potency [5] | activity (max response) [7] -14.9%

O=c1c(-c2ccc(O)cc2)coc2cc(O)cc(O)c12
inactive: Potency [1] | Potency [2] | Potency [3] | Potency [5] | Potency [11] | Potency [9]

NCc1c[nH]c(=S)n1[C@H]1CCc2c(F)cc(F)cc2C1
inactive: Potency [1] | Potency [2] | Potency [3] | Potency [5] | activity (max response) [7] -7.85% | Potency [9]

CC=CCC=CCCC(=O)[C@H]1O[C@@H]1C(N)=O
inactive: Potency [1] | Potency [2] | Potency [4] | Potency [5]

O=c1oc2cc(O)ccc2s1
inactive: Potency [1] | Potency [2] | Potency [3] | Potency [4] | Potency [9]

Cc1cccc(C=NNc2cc(N3CCOCC3)nc(OCCc3ccccn3)n2)c1
active: Potency [1] 2.09 µM | Potency [2] 1.05 µM | Potency [10] 11.8 µM | Potency [11] 14.8 µM
